# From PubChem BioAssay (NCATS)
# Results filed as inconclusive are left out. A call without a number means that no potency is given here. Active and inactive are the calls of the source. Calls come from the whole dose curve; as a rule, active = well fitted curve in the direction sought with a large enough effect; inconclusive = small, poorly fitted or top-dose-only effect, or another doubt; inactive = no such curve, though single readings can be large; an effect the other way counts as inactive or inconclusive.
# Tests used:
# [1] = target: Lysine-specific demethylase 5B (Homo sapiens) (UniProt Q9UGL1); assay: Optimization screen for KDM5B Histone Demethylases FDH coupled qHTS against the LOPAC library (AID 1347166)
# Method in brief: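 KDM5BDeltaAP (200nM final) in 50mM HEPES pH 7.5, 0.01% Tween-20 was preincubated with compound for 10 min at room temperature. A substrate mix of 12.5uM H3K4Me3, 25uM a-ketoglutarate, ascorbate, Fe2+, NAD+ and formaldehyde dehydrogenase was then added. NADH fluorescence (340/450 nm) was read initially and after 30 min.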
# [2] = qHTS for inhibitors of adenylyl cyclases using a fission yeast platform: a pilot screen against the NCATS LOPAC library (AID 1347410)
# Method in brief: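 Growth medium went into the plates first, then compounds were pinned (final up to 57 µM), then CHP2027 yeast were added. Plates were incubated overnight (18 h) at 30C in the dark, and GFP was measured by laser scanning cytometry.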
# [3] = Validation qHTS assay for inhibitors of Activation Induced Cytidine Deaminase (AID): UDG Counterscreen signal (AID 1347427)
# Method in brief: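 Fluorescence at 560 nm excitation, 665 nm emission reports UDG signal after 250 mM NaOH (2x) addition and 30 min. Enzymes (AID 1 uM, UDG 2 U/mL, at 4/3x) preincubated 10 min with compound, then 4 h with 4x 250 nM DJC20/DJC23 substrate at room temperature.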
# [4] = Vero cells viability qHTS for Zika virus inhibitors (AID 1347167)
# Method in brief: (§1)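 Luminescent ATP readout (CellTiter Glo) after 30 min at 37 degrees C gives viability; cells in DMEM + 4% FBS were treated 24 to 48 hours with compound, following overnight attachment.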
# [5] = HepG2 cells viability qHTS for Zika virus inhibitors (AID 1347168)
# Method in brief: as §1
# [6] = target: Protein phosphatase 1D (Homo sapiens) (UniProt O15297); assay: Rhodamine-PBP qHTS Assay for Modulators of WT P53-Induced Phosphatase 1 (WIP1) (AID 1347425)
# Method in brief: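 WIP1 (5 nM final) was preincubated with compound for 1 hour at room temperature. It then dephosphorylated 10 uM VEPPL-pS-QETFS peptide in Tris-HCl pH 7.5 with 30 mM MgCl2. Released Pi was detected by 10 uM Rh-PBP fluorescence (ex 525/em 598 nm) read at 1-min intervals for 11 min, as delta f1 - f0.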
# [7] = Tertiary RLuc qRT-PCR qHTS assay for Zika virus inhibitors (AID 1347169); note: top concentration of the series differs between compounds; nearly all actives have a fitted effect of over 55% in size
# Method in brief: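 Orthogonal cell-based infection assay using recombinant ZIKV-RLuc (Cambodian) in Vero cells; compound added prior to virus at MOI 1-2. Incubation lasts 48-72 hrs at 37 degrees C before live-cell Renilla substrate is added and luminescence measured.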
# [8] = qHTS to identify inhibitors of the type 1 interferon - major histocompatibility complex class I in skeletal muscle: primary screen against the NCATS Pharmaceutical Collection (AID 1347407);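 note: luminescence of HiBiT knocked into endogenous HLA-B as interferon-induced MHC class I level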; note: potency is the fitted concentration of half-maximal effect
# Method in brief: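 Cells were seeded with 4 ng/ml IFN-beta, incubated 1 h, then dosed with compounds over eight 1:5 steps up to 46 uM final. After 24 h at 37 C, HiBiT lytic reagent was added and luminescence read after 10 min lysis in the dark.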
# [9] = target: Protein phosphatase 1D (Homo sapiens) (UniProt O15297); assay: RapidFire Mass Spectrometry qHTS Assay for Modulators of WT P53-Induced Phosphatase 1 (WIP1) (AID 1347424);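 note: amount of dephosphorylated VEPPL-S-QETFS peptide product formed by WIP1; series mostly up to about 63 µM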
# Method in brief: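 RapidFire mass spectrometry measured dephosphorylated peptide after 5 min room-temperature reaction of 2 uM VEPPL-pS-QETFS with 10 nM WIP1 (50 mM Tris-HCl pH 7.5, 30 mM MgCl2, 0.1 mM EGTA, BSA), following 1 hr compound preincubation; 1 uM isotope-labelled product standard.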
# Sequence of Protein phosphatase 1D (Homo sapiens) (O15297 whole entry, looked up): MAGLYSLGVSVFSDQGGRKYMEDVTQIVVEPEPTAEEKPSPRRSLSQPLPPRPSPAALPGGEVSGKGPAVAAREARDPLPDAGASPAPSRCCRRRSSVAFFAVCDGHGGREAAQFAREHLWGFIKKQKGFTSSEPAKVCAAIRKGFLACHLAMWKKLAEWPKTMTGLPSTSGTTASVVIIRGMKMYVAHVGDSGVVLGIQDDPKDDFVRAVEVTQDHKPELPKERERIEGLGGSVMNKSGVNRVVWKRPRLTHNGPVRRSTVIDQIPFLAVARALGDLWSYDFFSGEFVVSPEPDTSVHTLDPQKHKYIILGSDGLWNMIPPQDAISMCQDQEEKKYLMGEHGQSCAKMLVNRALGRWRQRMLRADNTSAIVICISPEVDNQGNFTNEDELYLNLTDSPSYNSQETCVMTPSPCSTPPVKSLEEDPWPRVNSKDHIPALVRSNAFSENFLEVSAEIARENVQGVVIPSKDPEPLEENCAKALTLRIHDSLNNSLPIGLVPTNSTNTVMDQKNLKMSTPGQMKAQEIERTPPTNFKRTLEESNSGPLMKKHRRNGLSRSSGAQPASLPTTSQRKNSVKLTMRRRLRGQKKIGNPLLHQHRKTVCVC
# Sequence of Lysine-specific demethylase 5B (Homo sapiens) (Q9UGL1 whole entry, looked up): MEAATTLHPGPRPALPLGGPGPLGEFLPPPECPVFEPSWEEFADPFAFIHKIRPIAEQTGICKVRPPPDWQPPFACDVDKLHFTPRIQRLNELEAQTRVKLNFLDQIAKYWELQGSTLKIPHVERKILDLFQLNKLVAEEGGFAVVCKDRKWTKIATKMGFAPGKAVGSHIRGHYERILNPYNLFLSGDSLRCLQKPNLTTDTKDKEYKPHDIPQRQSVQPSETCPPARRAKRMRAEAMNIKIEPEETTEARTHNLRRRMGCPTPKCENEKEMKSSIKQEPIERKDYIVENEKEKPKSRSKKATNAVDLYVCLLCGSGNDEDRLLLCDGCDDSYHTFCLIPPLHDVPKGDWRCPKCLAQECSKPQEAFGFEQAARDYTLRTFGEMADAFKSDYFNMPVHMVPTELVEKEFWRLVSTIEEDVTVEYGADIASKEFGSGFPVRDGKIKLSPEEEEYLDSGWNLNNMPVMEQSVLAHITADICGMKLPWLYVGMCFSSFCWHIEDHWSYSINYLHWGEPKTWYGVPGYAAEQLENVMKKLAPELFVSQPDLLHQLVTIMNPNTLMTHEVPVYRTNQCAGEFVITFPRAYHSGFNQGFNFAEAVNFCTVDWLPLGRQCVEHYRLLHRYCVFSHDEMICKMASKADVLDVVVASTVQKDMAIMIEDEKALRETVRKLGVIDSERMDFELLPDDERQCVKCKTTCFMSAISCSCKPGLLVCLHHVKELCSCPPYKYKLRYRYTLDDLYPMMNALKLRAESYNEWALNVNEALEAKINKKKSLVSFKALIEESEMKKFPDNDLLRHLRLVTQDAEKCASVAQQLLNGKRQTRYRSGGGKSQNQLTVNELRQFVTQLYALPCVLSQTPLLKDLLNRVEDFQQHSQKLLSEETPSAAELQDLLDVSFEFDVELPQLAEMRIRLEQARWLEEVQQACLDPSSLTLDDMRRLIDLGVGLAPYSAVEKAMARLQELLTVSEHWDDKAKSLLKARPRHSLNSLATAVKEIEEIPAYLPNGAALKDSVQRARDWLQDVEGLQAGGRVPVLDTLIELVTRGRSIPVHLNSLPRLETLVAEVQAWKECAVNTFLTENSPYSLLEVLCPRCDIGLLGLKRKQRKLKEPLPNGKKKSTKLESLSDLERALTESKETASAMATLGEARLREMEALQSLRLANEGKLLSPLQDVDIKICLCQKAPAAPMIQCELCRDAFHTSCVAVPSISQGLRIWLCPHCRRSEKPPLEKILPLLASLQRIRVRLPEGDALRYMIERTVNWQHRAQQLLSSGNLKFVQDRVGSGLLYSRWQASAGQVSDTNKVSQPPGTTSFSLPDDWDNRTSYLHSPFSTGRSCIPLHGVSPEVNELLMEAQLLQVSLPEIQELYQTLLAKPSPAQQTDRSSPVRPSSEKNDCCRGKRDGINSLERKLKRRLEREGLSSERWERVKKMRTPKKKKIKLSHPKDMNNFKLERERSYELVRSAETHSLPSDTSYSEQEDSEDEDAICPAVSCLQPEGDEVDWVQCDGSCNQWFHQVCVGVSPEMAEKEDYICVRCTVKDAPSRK
smiles,measurement,setting,value
N[C@@H](Cn1ccc(=O)c(O)c1)C(=O)O,outcome,[1],inactive
same,outcome,[2],inactive
same,outcome,[3],inactive
Cc1nc(C2CCCCC2)c(-c2ccc(S(N)(=O)=O)c(F)c2)o1,outcome,[4],inactive
same,outcome,[5],inactive
same,outcome,[6],inactive
O=C(COCCOCCOCC(=O)Nc1c(I)cc(I)c(C(=O)O)c1I)Nc1c(I)cc(I)c(C(=O)O)c1I,Potency,[7],inactive
same,Potency,[8],inactive
same,Potency,[9],inactive
same,outcome,[6],inactive
Cc1oc(=O)oc1COC(=O)[C@@H]1N2C(=O)[C@@H](NC(=O)[C@H](N)c3ccccc3)[C@H]2SC1(C)C,Potency,[8],inactive
same,Potency,[9],inactive
same,outcome,[6],inactive
O=C(Oc1ccccc1)c1ccccc1O,Potency,[8],inactive
same,Potency,[9],inactive
same,outcome,[6],inactive
CCOC(=O)N1CCC(Nc2ccc(Cl)cc2N)CC1,Potency,[8],inactive
same,Potency,[9],inactive
same,outcome,[6],inactive
C/C(=C(/OCCOc1ccc(Cl)cc1)c1ccc(Cl)cc1Cl)n1ccnc1,Potency,[8],inactive
same,Potency,[9],inactive
same,outcome,[6],inactive
O=C(NN1CCCC1)NS(=O)(=O)c1ccc(Cl)cc1,Potency,[8],inactive
same,Potency,[9],inactive
same,outcome,[6],inactive
CC(=O)O[C@@H]1C(=O)O[C@@H]2[C@H]1OC(=O)[C@@H]2OC(C)=O,Potency,[8],inactive
same,Potency,[9],inactive
same,outcome,[6],inactive
CC(C)Cc1ccc(C(C)C(=O)OCc2ccccn2)cc1 (configuration not stated),Potency,[8],inactive
same,Potency,[9],inactive
same,outcome,[6],inactive
CCOC(=O)O[C@]1(C(=O)OCCl)CC[C@H]2[C@@H]3CCC4=CC(=O)C=C[C@]4(C)[C@H]3[C@@H](O)C[C@@]21C,Potency,[8],inactive
same,Potency,[9],inactive
same,outcome,[6],inactive
c1ccc2occc2c1,Potency,[8],inactive
same,Potency,[9],inactive
same,outcome,[6],inactive
CN1CC[C@H](c2c(O)cc(O)c3c(=O)cc(-c4ccccc4Cl)oc23)[C@H](O)C1,Potency,[8],0.21 µM (active)
same,Potency,[9],inactive
same,outcome,[6],inactive
COC(=O)c1cc(S(N)(=O)=O)ccc1OC,Potency,[8],inactive
same,Potency,[9],inactive
same,outcome,[6],inactive
CCCc1ccc(OCC(=O)N2CCN(C(=O)COc3ccc(CCC)cc3OC)CC2)c(OC)c1,Potency,[8],inactive
same,Potency,[9],inactive
same,outcome,[6],inactive
CCCCC(CC)CNC(=O)CC(C)OC(=O)CCC(=O)O (configuration not stated),Potency,[8],inactive
same,Potency,[9],inactive
same,outcome,[6],inactive
COc1ccccc1OCC1CNC(=O)O1 (configuration not stated),Potency,[8],inactive
same,Potency,[9],inactive
same,outcome,[6],inactive
CC(=O)CC/C=C(\C)CC/C=C(\C)CC/C=C(\C)CCC=C(C)C,Potency,[8],inactive
same,Potency,[9],inactive
same,outcome,[6],inactive
COC(=O)CCCCC(CCSS/C(CCO)=C(\C)N(C=O)Cc1cnc(C)nc1N)SC(C)=O (configuration not stated),Potency,[8],inactive
same,Potency,[9],inactive
same,outcome,[6],inactive
Cc1ccc(Cl)c(OCC(O)CNC(C)(C)C)c1 (configuration not stated),Potency,[8],inactive
same,Potency,[9],inactive
same,outcome,[6],inactive
O=C(O)Cc1ccc(OCCNC[C@H](O)c2ccccc2)cc1,Potency,[8],inactive
same,Potency,[9],inactive
same,outcome,[6],inactive
CCCCC/C=C\C/C=C\CCCCCCCC(=O)NC(C)c1ccccc1 (configuration not stated),Potency,[8],inactive
same,Potency,[9],inactive
same,outcome,[6],inactive
CC(=O)N(c1onc(C)c1C)S(=O)(=O)c1ccc(N)cc1,Potency,[8],inactive
same,Potency,[9],inactive
same,outcome,[6],inactive
Nc1nnnn1-c1ccccc1,Potency,[8],inactive
same,Potency,[9],inactive
same,outcome,[6],inactive
NC(=O)COCCN1CCN(C(c2ccccc2)c2ccc(Cl)cc2)CC1 (configuration not stated),Potency,[8],inactive
same,Potency,[9],inactive
same,outcome,[6],inactive
O=P(O)(O)OCC(O)CO (configuration not stated),Potency,[8],inactive
same,Potency,[9],inactive
same,outcome,[6],inactive
C[C@@]12CCC[C@H]1[C@@H]1CC[C@H]3C[C@@H](O)CC[C@]3(C)[C@H]1CC2,Potency,[8],inactive
same,Potency,[9],inactive
same,outcome,[6],inactive
C1N2CN3CN1CN(C2)C3,Potency,[8],inactive
same,Potency,[9],inactive
same,outcome,[6],inactive
CCCCCN(CCCOC)C(=O)C(CCC(=O)O)NC(=O)c1ccc(Cl)c(Cl)c1 (configuration not stated),Potency,[8],inactive
same,Potency,[9],inactive
same,outcome,[6],inactive
CCCCNc1ccc(C(=O)OCCN(CC)CC)cc1,Potency,[8],inactive
same,Potency,[9],inactive
same,outcome,[6],inactive
CC(NN)c1ccccc1 (configuration not stated),Potency,[8],inactive
same,Potency,[9],inactive
same,outcome,[6],inactive
NC(=O)NS(=O)(=O)c1ccc(Cl)cc1,Potency,[8],inactive
same,Potency,[9],inactive
same,outcome,[6],inactive
CCCCN(CCCC)C(C(N)=O)c1ccc(OC)cc1 (configuration not stated),Potency,[8],inactive
same,Potency,[9],inactive
same,outcome,[6],inactive
COc1cc(S(N)(=O)=O)cc(C(=O)O)c1OC,Potency,[8],inactive
same,Potency,[9],inactive
same,outcome,[6],inactive
OC[C@]1(O)OC[C@@H](O)[C@H](O)[C@@H]1O,Potency,[8],inactive
same,Potency,[9],inactive
same,outcome,[6],inactive
O=C(O)Cc1ccccc1Oc1ccc(Cl)cc1Cl,Potency,[8],inactive
same,Potency,[9],inactive
same,outcome,[6],inactive
CN1CCC(Nc2ncc3ncnc(Nc4ccc(F)c(Cl)c4)c3n2)CC1,Potency,[8],18.7 µM (active)
same,Potency,[9],inactive
same,outcome,[6],inactive
Cc1ccc(C(=O)C(=O)O)cc1C,Potency,[8],inactive
same,Potency,[9],inactive
same,outcome,[6],inactive
Cc1ccc2c(Cl)cc(Cl)c(O)c2n1,Potency,[8],inactive
same,Potency,[9],inactive
same,outcome,[6],inactive
CCCC(=O)O[C@]1(C(=O)CC)CC[C@H]2[C@@H]3CCC4=CC(=O)CC[C@]4(C)[C@H]3[C@@H](O)C[C@@]21C,Potency,[8],inactive
same,Potency,[9],inactive
same,outcome,[6],inactive
CCCc1ncc(C(=O)O)s1,Potency,[8],inactive
same,Potency,[9],inactive
same,outcome,[6],inactive
CCC[C@H](N[C@@H](C)C(=O)N1[C@H](C(=O)O)C[C@@H]2CCCC[C@@H]21)C(=O)OCC,Potency,[8],inactive
same,Potency,[9],inactive
same,outcome,[6],inactive
